One assay addresses PARP11. In words: pooled miR-30 sensor sort-seq; sequence = guide strand. As to conditions: shRNA.
With TATAAATTCACATAGCTCCCGT, the sensor-assay potency score (higher = more potent) came out at 0.0491. As for TAAGCTGATATGGTACTTGAGT, the sensor-assay potency score (higher = more potent) is -0.461. On the same count and under the same terms, the result for TTGAGTATTCACATTCTCCCAG reads -0.0297.

TAAAGCTTCCTTGACCACCGAG had a sensor-assay potency score (higher = more potent) of 0.0153.

Take TTTTTTCTTGAGCTGAGCCTTT: the sensor-assay potency score (higher = more potent) is -0.428. In the case of TTGCGATCCATCGTCTTCCCAA, the sensor-assay potency score (higher = more potent) is -0.797. TTTTTTTCTTGAGCTGAGCCTT showed a sensor-assay potency score (higher = more potent) of -0.839. Turning to TACTTGAGTATTCACATTCTCC, the sensor-assay potency score (higher = more potent) is -0.755. TTAATCTGAGGCACACCTCTTT gave a sensor-assay potency score (higher = more potent) of 0.16.

For another assay, the target named is PATL1. The description is as above. As to conditions: shRNA.
TTATTCACACTAGAAACGGTAA had a sensor-assay potency score (higher = more potent) of -0.529. Still for that read-out and setting: the result for TTTTCGGATACACATGATCTGT reads -1.26; that for TTTGTGCTTTCTGTCATCCATT, -0.905. Still for that read-out and setting: the result for TTTGTGTTGATTCTGTAGCAGG reads -0.627; that for TTTCGGATACACATGATCTGTA, -0.0955.

On to TTTCTCAATTATAACAAGGGTT, for which the sensor-assay potency score (higher = more potent) is -0.533. TATTCTGTTGCTGTCTCTGATG: the sensor-assay potency score (higher = more potent) is -1.31. Regarding TAGCAGGGTCTGAACTCTGTAG, the sensor-assay potency score (higher = more potent) is -0.715. As for TTGAGGTAGGTTCATTAGCTGT, the sensor-assay potency score (higher = more potent) is -1.61. The sequence TTTTTCTCCTCTTGTCTCGAAC came in with a sensor-assay potency score (higher = more potent) of -1.11. Regarding TGATCTTGATGACTGCTCCGGT, the sensor-assay potency score (higher = more potent) turned out to be 0.466.

As for TGTCACAACAGCATCAATCATT, the sensor-assay potency score (higher = more potent) is -0.773.

These data come from the OligoGym collection.
Note: reference of the scale not given here.
